# Where “and” joins values, the source holds several entries; their conditions need not be identical. Identical values can stand only once. Results filed as inconclusive are left out. A call without a number means that no potency is given here. The source holds several records for some structures; these can differ, active in one and inactive in another. Calls of active or inactive are those of the source. Unless noted, calls follow the shape of the dose curve; as a rule, active = well fitted curve in the direction sought with a large enough effect in the repeat runs; inconclusive = weak or mixed curves; inactive = no such curve, though single readings can be large; an effect the other way counts as inactive or inconclusive.
# Experiments:
# [1] = target: Estrogen receptor beta (Homo sapiens) (UniProt Q92731); experiment: qHTS assay to identify small molecule agonists of the estrogen receptor beta (ER-beta) signaling pathway (AID 1259377; active = well fitted activation curve with a large enough effect in the signal ratio in the repeat runs, not every such curve was filed as active; the % refers to the signal ratio)
# How it was run: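 Measured by fluorescence intensity from a B/G FRET beta-lactamase substrate (2 h, room temperature) in ER-beta-UAS-bla HEK293T cells treated with DMSO-dissolved compounds for 16 hr at 37C and 5% CO2.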
# [2] = target: Estrogen receptor beta (Homo sapiens) (UniProt Q92731); experiment: qHTS assay to identify small molecule antagonists of the estrogen receptor beta (ER-beta) signaling pathway (AID 1259378; active = well fitted inhibition curve with a large enough effect in the signal ratio in the repeat runs, not every such curve was filed as active; the % refers to the signal ratio; also: potency is read from the fitted curve at half-maximal effect)
# How it was run: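 ER-beta-UAS-bla HEK293T cells in 2% charcoal-stripped FBS medium treated with compound plus 1nM final 17-beta-estradiol for 16 hr at 37C. Beta-lactamase reporter read by FRET substrate fluorescence after 2 hours at room temperature.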
# [3] = qHTS assay to identify small molecule agonists of the androgen receptor (AR) signaling pathway in the presence of an antagonist - cell viability counter screen (AID 1259379); also: nearly all actives have a fitted effect of over 25% in size; also: potency is read from the fitted curve at half-maximal effect;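 as to activity change, negative = cytotoxicity: MDA-kb2 human breast cancer cells carrying an MMTV luciferase reporter; series mostly up to about 92 µM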
# How it was run: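 Cells: MDA-kb2 (MMTV-luc, AR and GR elements), 3,000/well, 5 hr settle. Added: nilutamide 3.0uM final, then compounds (15 conc.). Incubation: 16 hr, 37C, no CO2. Read-out: CellTiter-Fluor, 1 hr, fluorescence.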
# [4] = qHTS assay to identify small molecule antagonists of the estrogen receptor beta (ER-beta) signaling pathway - cell viability counter screen (AID 1259382); also: nearly all actives have a fitted effect of over 55% in size; also: potency is read from the fitted curve at half-maximal effect; as to activity change, negative = cytotoxicity: series mostly up to about 92 µM
# How it was run: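 Cells: ER-beta-UAS-bla HEK293T, 2,000/well, 2% CS-FBS, 6 hr settle. Cpd + E2 (1nM final), 16 hr, 37C/5% CO2. Bla FRET substrate 2 hr RT, then CellTiter-Glo 30 min RT, luminescence.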
# [5] = target: Estrogen receptor (Homo sapiens) (UniProt P03372); experiment: qHTS assay to identify small molecule agonists of the estrogen receptor alpha (ER-alpha) signaling pathway in the presence of an antagonist (AID 1259383; calls by dose curve; also: top concentration of the series differs between compounds; nearly all actives have a fitted effect of over 15% in size)
# How it was run: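 VM7Luc4E2, endog. ER-alpha + 4×ERE-luc; charcoal-stripped FBS, phenol red-free, 5 d; 24hr plating; +10.0nM ICI-182,780 (final); cpds 15 conc, 22hr, 37C/5% CO2; ONE-Glo luminescence.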
# [6] = qHTS assay to identify small molecule agonists or antagonists of the thyroid stimulating hormone receptor (TSHR) signaling pathway - wild type cell line counter screen (AID 1259384; calls by dose curve)
# How it was run: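 Wild-type Hek293 cells, 800/well, 18 h at 37C, then compound with Ro20-1724 for 30 min RT. cAMP by HTRF (cAMP-d2/anti-cAMP cryptate), 1 h RT, fluorescence read. 15 concentrations, triplicates.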
# [7] = target: Thyrotropin receptor (Homo sapiens) (UniProt P16473); experiment: qHTS assay to identify small molecule antagonists of the thyroid stimulating hormone receptor (TSHR) signaling pathway (AID 1259385; calls by dose curve; also: nearly all actives have a fitted effect of over 20% in size)
# How it was run: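 TSHR-HEK293 cells (800/well) plated 18 h, then compounds with Ro20-1724 and TSH at 1.5 ng/mL final, 30 min at room temperature. cAMP quantified by HTRF (cAMP-d2/anti-cAMP-cryptate, 1 h); 15 concentrations in triplicate.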
# [8] = target: Progesterone receptor (Homo sapiens) (UniProt P06401); experiment: qHTS assay to identify small molecule antagonists of the progesterone receptor (PR) signaling pathway (AID 1346795; active = well fitted inhibition curve with a large enough effect in the signal ratio in the repeat runs, not every such curve was filed as active; the % refers to the signal ratio; also: potency is read from the fitted curve at half-maximal effect)
# How it was run: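 After 6 hr plating at 37C in 2% stripped-serum medium, PR-UAS-bla HEK293T cells got compounds, then 1 nM R5020. Sixteen hours later, LiveBLAzer substrate was applied for 2 hr at room temperature and fluorescence was recorded.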
# [9] = qHTS assay to identify small molecule antagonists of the progesterone receptor (PR) signaling pathway - cell viability counter screen (AID 1346798); also: nearly all actives have a fitted effect of over 50% in size; also: potency is read from the fitted curve at half-maximal effect; as to activity change, negative = cytotoxicity: series mostly up to about 92 µM
# How it was run: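 Viability was determined by ATP-based luminescence (CellTiter-Glo) in PR-UAS-bla HEK293T cells cultured in 2% charcoal-stripped serum and incubated 16 hr with compounds under R5020 stimulation.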
# [10] = qHTS assay to identify small molecule agonists of the TGF-beta/Smad signaling pathway - cell viability counter screen (AID 1346829); also: nearly all actives have a fitted effect of over 45% in size; also: potency is read from the fitted curve at half-maximal effect; as to activity change, negative = cytotoxicity: top concentration of the series differs between compounds
# How it was run: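 Here the cytotoxicity of library compounds is measured in SBE-bla HEK 293T cells treated for 5 hr, using CellTiter-Glo added to wells already read for the beta-lactamase reporter.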
# [11] = qHTS assay to identify small molecule agonists of the TGF-beta/Smad signaling pathway (AID 1346859; active = well fitted activation curve with a large enough effect in the signal ratio in the repeat runs, not every such curve was filed as active; the % refers to the signal ratio; also: series mostly up to about 77 µM)
# How it was run: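 Dual-wavelength fluorescence (460/530 nm emission) quantified beta-lactamase expression under the Smad binding element in HEK 293T cells following 5 hr compound treatment at 37 C.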
# [12] = Human pregnane X receptor (PXR) small molecule agonists, qHTS cell viability counter screen (AID 1346977); also: nearly all actives have a fitted effect of over 50% in size; also: potency is read from the fitted curve at half-maximal effect
# How it was run: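 HepG2 cells stably carrying the PXR-Luc reporter are cultured with 5% charcoal-stripped FBS and treated with compounds for 24hr. CellTiter-Fluor is added at 23hr and fluorescence is read after 1hr.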
# [13] = qHTS assay to identify small molecule agonists of the estrogen receptor beta (ER-beta) signaling pathway - cell viability counter screen (AID 1259380); also: nearly all actives have a fitted effect of over 30% in size; also: potency is read from the fitted curve at half-maximal effect
# How it was run: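 HEK293T ER-beta-UAS-bla; 2% CS-FBS; 6 hr pre-plate, 16 hr cpd at 37C/5% CO2; LiveBLAzer read first, then CellTiter-Glo 30 min RT, luminescence.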
# [14] = qHTS assay to identify small molecule agonists of the estrogen receptor alpha (ER-alpha) signaling pathway in the presence of an antagonist - cell viability counter screen (AID 1259386);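 also: series mostly up to about 92 µM; cells exposed to compounds for 22 h at 37 °C before the viability read; nearly all actives have a fitted effect of over 30% in size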
# How it was run: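 VM7Luc4E2, stripped-serum pre-culture 5 d; 24hr plating; +ICI-182,780 10.0nM final; cpds 15 conc, 22hr, 37C/5% CO2; CellTiter-Fluor added at 21hr, fluorescence 1hr later.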
# [15] = target: Progesterone receptor (Homo sapiens) (UniProt P06401); experiment: qHTS assay to identify small molecule agonists of the progesterone receptor (PR) signaling pathway (AID 1346784; calls by dose curve; also: nearly all actives have a fitted effect of over 30% in size)
# How it was run: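 The screen uses PR-UAS-bla HEK 293T cells in charcoal-stripped serum (2%). Compounds are applied for 16 hr at 37C after a 6 hr pre-incubation, and reporter activity is detected with a FRET beta-lactamase substrate after 2 hr at room temperature.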
# [16] = qHTS assay to identify small molecule agonists of the progesterone receptor (PR) signaling pathway - cell viability counter screen (AID 1346799; calls by dose curve; also: nearly all actives have a fitted effect of over 45% in size)
# How it was run: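 Viability was scored by ATP luminescence (CellTiter-Glo, 30 min, room temperature) in the same wells used for the reporter readout, after 16 hr compound exposure of PR-UAS-bla HEK293T cells.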
# [17] = qHTS assay to identify small molecule antagonists of the TGF-beta/Smad signaling pathway - cell viability counter screen (AID 1346824); also: nearly all actives have a fitted effect of over 50% in size
# How it was run: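 SBE-bla HEK 293T cells, incubated overnight, then compound plus 0.25 ng/mL TGF-beta1 (stock added) for 5 hr at 37 C. Viability was read in the same wells by CellTiter-Glo luminescence after 30 min at room temperature.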
# [18] = target: Thyrotropin-releasing hormone receptor (Homo sapiens) (UniProt P34981); experiment: qHTS assay to identify small molecule antagonists of the thyrotropin-releasing hormone receptor (TRHR) signaling pathway (AID 1346877; active = well fitted inhibition curve with a large enough effect in the repeat runs, not every such curve was filed as active; also: series mostly up to about 51 µM)
# How it was run: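 Intracellular calcium fluorescence, read kinetically every second over 3 min, reports TRH-evoked signalling in HEK293 cells carrying TRHR. Test compounds were added 5 min ahead of a 1 nM TRH challenge.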
# [19] = target: Thyrotropin-releasing hormone receptor (Homo sapiens) (UniProt P34981); experiment: qHTS assay to identify small molecule agonists of the thyrotropin-releasing hormone receptor (TRHR) signaling pathway (AID 1346891; calls by dose curve;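 also: HEK293 cells expressing TRHR with calcium dye readout; series mostly up to about 58 µM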)
# How it was run: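 Kinetic fluorescence (3 min, 1 s intervals) reported intracellular calcium after compound transfer onto TRHR-Hek293 cells pre-loaded with dye for 2 h at 37 °C.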
# [20] = target: Androgen receptor (Homo sapiens) (UniProt P10275); experiment: qHTS assay to identify small molecule agonists of the androgen receptor (AR) signaling pathway in the presence of an antagonist (AID 1259381; calls by dose curve; also: nearly all actives have a fitted effect of over 15% in size)
# How it was run: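 MDA-kb2 cells, 3,000/well, rested 5hr at 37C/0% CO2 → nilutamide 3.0uM final or buffer → compounds, 15 conc. → 16hr at 37C → ONE-Glo, 30min RT → luminescence.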
# Chain of Thyrotropin-releasing hormone receptor (Homo sapiens) (P34981 whole entry, looked up): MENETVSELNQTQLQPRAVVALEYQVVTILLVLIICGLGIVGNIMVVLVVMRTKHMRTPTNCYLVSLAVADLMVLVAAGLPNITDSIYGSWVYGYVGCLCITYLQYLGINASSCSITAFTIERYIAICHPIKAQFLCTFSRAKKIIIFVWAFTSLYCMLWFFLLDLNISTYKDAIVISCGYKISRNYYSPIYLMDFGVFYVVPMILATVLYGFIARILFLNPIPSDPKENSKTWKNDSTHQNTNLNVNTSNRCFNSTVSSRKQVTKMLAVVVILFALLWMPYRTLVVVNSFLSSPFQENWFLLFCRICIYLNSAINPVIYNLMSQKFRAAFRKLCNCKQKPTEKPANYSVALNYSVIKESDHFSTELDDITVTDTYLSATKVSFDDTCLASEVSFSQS
# Chain of Estrogen receptor beta (Homo sapiens) (Q92731 whole entry, looked up): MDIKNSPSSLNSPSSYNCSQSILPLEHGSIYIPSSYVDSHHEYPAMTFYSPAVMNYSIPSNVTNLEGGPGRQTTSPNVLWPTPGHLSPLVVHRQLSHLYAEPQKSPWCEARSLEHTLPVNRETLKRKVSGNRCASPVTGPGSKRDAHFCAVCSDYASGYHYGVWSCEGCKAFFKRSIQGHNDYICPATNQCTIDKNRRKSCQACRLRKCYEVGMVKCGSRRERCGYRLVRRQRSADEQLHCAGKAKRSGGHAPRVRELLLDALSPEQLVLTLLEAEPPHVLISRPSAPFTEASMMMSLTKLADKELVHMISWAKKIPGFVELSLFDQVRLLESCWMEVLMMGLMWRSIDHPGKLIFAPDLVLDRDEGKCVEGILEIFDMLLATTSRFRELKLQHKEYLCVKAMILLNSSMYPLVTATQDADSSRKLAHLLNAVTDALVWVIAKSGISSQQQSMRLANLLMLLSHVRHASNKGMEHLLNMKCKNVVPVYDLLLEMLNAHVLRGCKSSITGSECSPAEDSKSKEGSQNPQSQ
# Chain of Progesterone receptor (Homo sapiens) (P06401 whole entry, looked up): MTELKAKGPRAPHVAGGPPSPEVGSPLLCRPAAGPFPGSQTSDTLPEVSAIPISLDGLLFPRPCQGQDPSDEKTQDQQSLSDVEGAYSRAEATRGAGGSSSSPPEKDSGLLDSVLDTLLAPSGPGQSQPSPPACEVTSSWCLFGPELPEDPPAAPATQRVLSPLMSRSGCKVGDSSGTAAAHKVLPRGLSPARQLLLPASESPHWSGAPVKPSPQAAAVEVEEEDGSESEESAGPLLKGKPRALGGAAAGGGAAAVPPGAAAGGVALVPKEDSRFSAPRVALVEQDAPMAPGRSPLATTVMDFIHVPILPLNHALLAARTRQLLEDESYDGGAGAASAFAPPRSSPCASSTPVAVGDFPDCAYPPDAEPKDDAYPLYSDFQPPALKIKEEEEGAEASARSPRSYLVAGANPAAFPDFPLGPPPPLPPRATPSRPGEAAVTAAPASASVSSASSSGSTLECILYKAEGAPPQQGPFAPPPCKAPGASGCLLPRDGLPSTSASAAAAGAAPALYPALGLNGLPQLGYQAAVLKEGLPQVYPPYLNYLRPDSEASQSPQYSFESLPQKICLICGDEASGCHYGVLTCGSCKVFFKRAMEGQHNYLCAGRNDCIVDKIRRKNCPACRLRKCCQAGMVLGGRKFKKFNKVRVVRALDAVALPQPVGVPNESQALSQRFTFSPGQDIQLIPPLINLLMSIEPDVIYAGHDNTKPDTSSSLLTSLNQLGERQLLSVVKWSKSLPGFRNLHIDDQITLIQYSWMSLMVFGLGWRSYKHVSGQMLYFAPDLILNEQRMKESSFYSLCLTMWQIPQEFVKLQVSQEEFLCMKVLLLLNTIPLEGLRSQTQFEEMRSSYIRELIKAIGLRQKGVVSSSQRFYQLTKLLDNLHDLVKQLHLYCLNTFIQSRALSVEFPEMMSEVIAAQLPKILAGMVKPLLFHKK
# Chain of Estrogen receptor (Homo sapiens) (P03372 whole entry, looked up): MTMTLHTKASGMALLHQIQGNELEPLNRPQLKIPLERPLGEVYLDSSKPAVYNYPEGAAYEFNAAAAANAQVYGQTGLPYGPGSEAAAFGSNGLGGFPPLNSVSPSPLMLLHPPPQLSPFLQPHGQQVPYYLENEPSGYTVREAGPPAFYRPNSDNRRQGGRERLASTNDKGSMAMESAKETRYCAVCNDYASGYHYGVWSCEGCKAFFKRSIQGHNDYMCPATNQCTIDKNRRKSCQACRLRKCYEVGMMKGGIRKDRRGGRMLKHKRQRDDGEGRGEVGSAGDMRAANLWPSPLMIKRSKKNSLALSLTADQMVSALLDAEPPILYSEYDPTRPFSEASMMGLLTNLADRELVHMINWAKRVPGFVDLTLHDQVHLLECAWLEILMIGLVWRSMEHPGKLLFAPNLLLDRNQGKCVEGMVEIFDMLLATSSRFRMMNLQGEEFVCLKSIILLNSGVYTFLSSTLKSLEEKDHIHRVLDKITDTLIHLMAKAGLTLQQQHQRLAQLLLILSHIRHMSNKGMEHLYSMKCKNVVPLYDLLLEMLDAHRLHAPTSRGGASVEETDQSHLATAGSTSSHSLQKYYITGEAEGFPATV
# Chain of Thyrotropin receptor (Homo sapiens) (P16473 whole entry, looked up): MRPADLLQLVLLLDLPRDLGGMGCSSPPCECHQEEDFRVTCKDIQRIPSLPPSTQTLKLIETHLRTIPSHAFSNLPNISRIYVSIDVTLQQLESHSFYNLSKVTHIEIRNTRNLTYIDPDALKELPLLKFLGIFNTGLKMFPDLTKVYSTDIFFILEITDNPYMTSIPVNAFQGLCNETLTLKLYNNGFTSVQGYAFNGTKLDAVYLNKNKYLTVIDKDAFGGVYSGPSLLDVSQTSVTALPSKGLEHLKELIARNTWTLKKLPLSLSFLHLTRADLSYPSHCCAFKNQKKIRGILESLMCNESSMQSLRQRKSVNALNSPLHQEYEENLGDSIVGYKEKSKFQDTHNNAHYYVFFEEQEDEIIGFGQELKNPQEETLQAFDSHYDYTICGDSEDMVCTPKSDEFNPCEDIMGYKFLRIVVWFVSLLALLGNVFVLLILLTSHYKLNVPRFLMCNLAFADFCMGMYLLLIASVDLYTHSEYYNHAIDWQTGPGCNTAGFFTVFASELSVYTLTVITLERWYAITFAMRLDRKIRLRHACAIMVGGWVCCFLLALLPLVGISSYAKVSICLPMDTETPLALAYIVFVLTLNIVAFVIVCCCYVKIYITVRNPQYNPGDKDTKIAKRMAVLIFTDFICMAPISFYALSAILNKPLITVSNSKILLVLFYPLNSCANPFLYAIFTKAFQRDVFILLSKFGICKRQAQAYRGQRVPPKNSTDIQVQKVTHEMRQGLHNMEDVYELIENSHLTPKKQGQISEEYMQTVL
# Chain of Androgen receptor (Homo sapiens) (P10275 whole entry, looked up): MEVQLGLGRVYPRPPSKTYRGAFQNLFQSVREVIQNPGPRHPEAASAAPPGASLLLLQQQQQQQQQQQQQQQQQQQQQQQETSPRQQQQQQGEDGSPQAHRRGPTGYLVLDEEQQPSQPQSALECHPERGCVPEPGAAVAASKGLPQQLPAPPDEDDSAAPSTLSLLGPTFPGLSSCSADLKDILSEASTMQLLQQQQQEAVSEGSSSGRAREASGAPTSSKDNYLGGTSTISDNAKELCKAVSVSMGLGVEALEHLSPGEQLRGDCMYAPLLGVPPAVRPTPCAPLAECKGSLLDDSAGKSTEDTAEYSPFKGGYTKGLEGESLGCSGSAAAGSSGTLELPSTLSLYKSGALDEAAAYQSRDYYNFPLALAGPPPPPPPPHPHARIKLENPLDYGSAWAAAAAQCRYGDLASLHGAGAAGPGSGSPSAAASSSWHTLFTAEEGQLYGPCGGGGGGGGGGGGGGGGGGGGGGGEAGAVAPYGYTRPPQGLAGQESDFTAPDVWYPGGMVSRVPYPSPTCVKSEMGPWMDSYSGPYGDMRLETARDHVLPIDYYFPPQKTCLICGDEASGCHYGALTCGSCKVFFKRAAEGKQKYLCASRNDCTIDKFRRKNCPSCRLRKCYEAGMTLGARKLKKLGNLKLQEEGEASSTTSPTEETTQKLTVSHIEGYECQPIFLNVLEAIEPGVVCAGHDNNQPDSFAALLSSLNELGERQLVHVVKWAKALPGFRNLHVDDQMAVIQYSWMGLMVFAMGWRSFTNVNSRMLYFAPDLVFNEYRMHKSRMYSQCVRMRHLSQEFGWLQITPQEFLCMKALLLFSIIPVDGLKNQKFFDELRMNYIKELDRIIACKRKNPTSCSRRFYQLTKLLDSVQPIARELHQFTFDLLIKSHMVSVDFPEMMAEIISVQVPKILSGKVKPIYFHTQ
compound,measurement,setting,value
O=c1[nH]c2ccccc2n1C1CCN(CCCC(c2ccc(F)cc2)c2ccc(F)cc2)CC1,Potency,[1],inactive
same,Potency,[2],17.2 µM (active)
same,Potency,[3],24.3 µM (active)
same,Potency,[4],30.6 µM (active) and 29.8 µM (active)
same,Potency,[5],inactive
same,outcome,[6],inactive
same,Potency,[7],inactive
same,Potency,[8],26.6 µM (active)
same,Potency,[9],30.6 µM (active)
same,Potency,[10],49 µM (active) and inactive
same,outcome,[11],inactive
same,Potency,[12],21.7 µM (active) and 26.6 µM (active)
CCOP(=S)(OCC)OC(Cl)C(Cl)(Cl)Cl (stereo unspecified),Potency,[1],inactive
same,Potency,[2],inactive
same,Potency,[3],inactive
same,Potency,[13],inactive
same,Potency,[4],inactive
same,outcome,[6],inactive
same,Potency,[14],inactive
same,Potency,[15],inactive
same,Potency,[8],inactive
same,Potency,[9],inactive
same,Potency,[16],inactive
same,Potency,[17],inactive
same,Potency,[10],inactive
same,outcome,[11],inactive
same,Potency,[12],inactive
CC(C)[C@H](C(=O)OC(C#N)c1cccc(Oc2ccccc2)c1)c1ccc(OC(F)F)cc1 (stereo partly specified),Potency,[1],inactive
same,Potency,[2],inactive
same,Potency,[3],inactive
same,Potency,[4],inactive
same,outcome,[6],inactive
same,Potency,[7],inactive
same,Potency,[14],inactive
same,Potency,[15],inactive
same,Potency,[10],inactive
same,outcome,[11],inactive
same,Potency,[18],inactive
same,Potency,[19],inactive
same,Potency,[12],inactive
O=C1NCN(c2ccccc2)C12CCN(CC1COc3ccccc3O1)CC2 (stereo unspecified),Potency,[1],inactive
same,Potency,[2],inactive
same,Potency,[13],11.9 µM (active)
same,Potency,[5],inactive
same,outcome,[6],inactive
same,Potency,[7],inactive
same,Potency,[15],inactive
same,Potency,[8],inactive
same,Potency,[9],inactive
same,Potency,[16],inactive
same,Potency,[10],inactive
same,outcome,[11],inactive
same,Potency,[18],inactive
same,Potency,[19],inactive
same,Potency,[12],inactive
N#CNC#N,Potency,[1],inactive
same,Potency,[2],inactive
same,Potency,[3],inactive
same,Potency,[4],inactive
same,Potency,[7],inactive
same,Potency,[15],inactive
same,Potency,[9],inactive
same,Potency,[16],inactive
same,Potency,[17],inactive
same,Potency,[10],inactive
same,outcome,[11],inactive
same,Potency,[18],inactive
same,Potency,[19],inactive
same,Potency,[12],inactive
CC(Cc1ccc(C(C)(C)C)cc1)CN1C[C@@H](C)O[C@@H](C)C1 (stereo partly specified),Potency,[1],inactive
same,Potency,[2],inactive
same,Potency,[3],inactive
same,Potency,[4],inactive
same,outcome,[6],inactive
same,Potency,[14],inactive
same,Potency,[8],inactive
same,Potency,[17],inactive
same,Potency,[10],inactive
same,outcome,[11],inactive
same,Potency,[12],inactive
COc1cccc(C(=O)CCN[C@@H](C)[C@H](O)c2ccccc2)c1,Potency,[1],inactive
same,Potency,[2],inactive
same,Potency,[20],inactive
same,Potency,[4],inactive
same,outcome,[6],inactive
same,Potency,[7],inactive
same,Potency,[14],inactive
same,Potency,[15],inactive
same,Potency,[8],inactive
same,Potency,[10],inactive
same,outcome,[11],inactive
same,Potency,[18],inactive
same,Potency,[19],inactive
same,Potency,[12],29.8 µM (active)
Brc1c(Br)c(Br)c(Oc2c(Br)c(Br)c(Br)c(Br)c2Br)c(Br)c1Br,activation,[1],9.23% [at 19 µM] (inactive)
same,"activity, negative = inhibition",[2],-4.25% [at 19 µM] (inactive)
same,"activity change, negative = cytotoxicity",[3],4.12% [at 19 µM] (inactive)
same,"activity change, negative = cytotoxicity",[13],-3.73% [at 19 µM] (inactive)
same,"activity change, negative = cytotoxicity",[4],4.03% [at 19 µM] (inactive)
same,cAMP activity change,[6],-3.73% [at 18.9 µM] (inactive)
same,"activity change, negative = inhibition",[7],0.486% [at 19 µM] (inactive)
same,activation,[15],-1.27% [at 19 µM] (inactive)
same,"activity change, negative = inhibition",[8],0.347% [at 18.9 µM] (inactive)
same,"activity change, negative = cytotoxicity",[9],-6.81% [at 18.9 µM] (inactive)
same,"activity change, negative = cytotoxicity",[16],-0.672% [at 19 µM] (inactive)
same,"viability change, negative = cytotoxic",[17],12.3% [at 15.8 µM] (inactive)
same,activation,[11],4.57% [at 15.8 µM] (inactive)
same,"activity, negative = inhibition",[18],2.65% [at 10.5 µM] (inactive)
same,activation,[19],-0.444% [at 11.8 µM] (inactive)
same,"activity change, negative = cytotoxicity",[12],1.58% [at 19 µM] (inactive)
COC(=O)N(C(=O)N1COC2(C(=O)OC)Cc3cc(Cl)ccc3C2=N1)c1ccc(OC(F)(F)F)cc1 (stereo unspecified),Potency,[1],inactive
same,Potency,[2],inactive
same,Potency,[3],inactive
same,Potency,[20],inactive
same,Potency,[4],inactive
same,Potency,[5],inactive
same,outcome,[6],inactive
same,Potency,[7],inactive
same,Potency,[15],inactive
same,Potency,[8],29.8 µM (active)
same,Potency,[9],inactive
same,Potency,[16],inactive
same,Potency,[17],inactive
same,Potency,[10],inactive
same,outcome,[11],inactive
same,Potency,[12],inactive
